43 molecules from the antibiotic and cytotoxicity screens of Wong et al. (2023) can be followed below.

Among all 39,000 compounds or so, about 500 (1.3%) were called active. The full list was thinned out, with actives kept by preference.

The test system of this assay is S. aureus RN4220. Nature of the assay: growth inhibition call (relative growth <= 0.2). The following applies: 50 µM.
Regarding `OCC(O)C(O)C(O)C(O)CO` (stereo not drawn), the growth inhibition call was “inactive”.

With `CCCCCCCCCCCCC[N+](C)(C)Cc1ccccc1`, the growth inhibition call was “active”. Under `CCCNC(=O)C[C@H]1CC[C@H]2[C@@H](COc3ccc(NC(=O)c4ccc5c(c4)OCO5)cc3C(=O)N2C)O1` stands “inactive”; under `CC(C)(O/N=C(\C(=O)N[C@@H]1C(=O)N2C(C(=O)O)=C(C[N+]3(CCNC(=O)c4ccc(O)c(O)c4Cl)CCCC3)CS[C@H]12)c1csc(N)n1)C(=O)O`, “inactive”. Turning to `C[C@H](CO)N1C[C@H](C)[C@H](CN(C)C(=O)Nc2ccc(C(F)(F)F)cc2)Oc2c(NC(=O)C3CCCCC3)cccc2C1=O`, the growth inhibition call was “inactive”. With `Cn1c(=O)sn(-c2ccccc2)c1=O` the entry was “inactive”; with `NC(CO)C(=O)O` (stereo not drawn), “inactive”. Under `C[C@@H]1CCCCO[C@@H](CN(C)CC2CCCCC2)[C@H](C)CN([C@@H](C)CO)C(=O)c2cc(NS(=O)(=O)c3cccs3)ccc2O1` stands “inactive”; under `Cc1ccc(S(=O)(=O)Nc2cccc3c2O[C@@H](CN(C)CC2CC2)[C@@H](C)CN([C@H](C)CO)C3=O)cc1`, “inactive”; under `CO[C@H]1/C=C\O[C@@]2(C)Oc3c(C)c(O)c4c(c3C2=O)[C@]2(C=C(NC(=O)/C(C)=C\C=C/[C@@H](C)[C@@H](O)[C@@H](C)[C@@H](O)[C@@H](C)[C@@H](OC(C)=O)[C@@H]1C)C4=O)OCC(=O)O2`, “active”. On to `C[C@H](CO)N1C[C@H](C)[C@H](CN(C)CC2CC2)OCCCC[C@H](C)Oc2ccc(NC(=O)Cc3ccccc3)cc2C1=O`, for which the growth inhibition call is “inactive”. Under `CCCCCCCCCCCCCCCC[N+](C)(C)Cc1ccccc1.[Cl-]` stands “inactive”; under `CCc1nc2ccc(C(=O)NC3CCN(Cc4ccccc4)CC3)cn2c1N(C)Cc1cc2ccccc2s1`, “inactive”; under `O=C1O[C@@H](c2ccccc2)[C@@H](c2ccccc2)N2[C@@H](c3ccc(O)cc3)[C@]3(C(=O)Nc4ccc(C#CC5=CCCCC5)cc43)[C@@H](C(=O)O)[C@H]12`, “active”. Under `Cc1c(-c2c(-c3ccc(F)o3)sc3ncnc(O[C@H](Cc4ccccc4OCc4ccnn4CC(F)(F)F)C(=O)O)c23)ccc(OCCN2CCN(C)CC2)c1Cl` stands “active”. Under `Cc1nnc(SCC2=C(C(=O)O)N3C(=O)[C@@H](NC(=O)Cn4cnnn4)[C@H]3SC2)s1` stands “active”.

As for `CO/N=C(\C(=O)N[C@@H]1C(=O)N2C(C(=O)O)=C(CSc3nnnn3C)CS[C@H]12)c1csc(N)n1`, the growth inhibition call is “inactive”. For the molecule `COCC#Cc1ccc([C@H]2[C@@H](CO)N3C(=O)CN(C(=O)c4ccncc4)C[C@H]23)cc1`, the growth inhibition call was “inactive”. Under `COCCC(=O)N1CCC2(CC1)COC2` stands “inactive”. Take `CC1CC2C(C(O)CC3(C)C2CCC3(O)C(=O)COC(=O)CCC(=O)[O-])C2(C)C=CC(=O)C=C12.[Na+]` (stereo not drawn): the growth inhibition call was “inactive”. With `C[C@H]1CN([C@@H](C)CO)C(=O)c2cccc(NC(=O)Nc3cccc4ccccc34)c2O[C@@H]1CN(C)C(=O)Nc1cccc2ccccc12` the entry was “inactive”; with `CC(C)NC(=O)Nc1ccc2c(c1)CC(=O)N([C@@H](C)CO)C[C@@H](C)[C@@H](CN(C)S(=O)(=O)c1ccc(F)cc1)O2`, “inactive”. Turning to `COc1ccc2c3c([nH]c2c1)[C@H](CO)N(C[C@]13CN(Cc2cc(on2)-c2ccccc2)C1)C(=O)Nc1ccc(cc1)F`, the growth inhibition call is “inactive”. Under `Cc1noc(C)c1NC(=O)N(C)C[C@@H]1Oc2ccc(NC(=O)C3CC3)cc2CC(=O)N([C@H](C)CO)C[C@H]1C` stands “inactive”. Under `Cc1noc(C)c1S(=O)(=O)N(C)C[C@H]1OCCCC[C@@H](C)Oc2ccc(NS(C)(=O)=O)cc2C(=O)N([C@@H](C)CO)C[C@H]1C` stands “inactive”.

Regarding `COc1cc(C=Cc2ccc(O)cc2)cc(OC)c1`, the growth inhibition call is “active”. Under `Cc1ccc(S(=O)(=O)N(C)C[C@@H]2Oc3ccc(NC(=O)CCN4CCOCC4)cc3CC(=O)N([C@@H](C)CO)C[C@@H]2C)cc1` stands “inactive”. Consider `O=C1NCc2ccccc21`, for which the growth inhibition call was “inactive”. With `COc1ccc(CNC(=O)C[C@@H]2C[C@H]3c4cc(NC(=O)NC5CCCC5)ccc4O[C@H]3[C@@H](CO)O2)cc1` the entry was “inactive”; with `C[C@H]1CN([C@@H](C)CO)C(=O)c2cccc(NS(C)(=O)=O)c2O[C@H]1CN(C)C(=O)Nc1ccc(C(F)(F)F)cc1`, “inactive”. For the molecule `CN1CCN(C(=O)C[C@H]2CC[C@@H]3[C@H](COc4ccc(NC(=O)c5cscn5)cc4C(=O)N3C)O2)CC1`, the growth inhibition call was “inactive”.

As to `O=C(C[C@H]1CC[C@H]2[C@@H](COC[C@@H](O)CN2C(=O)Nc2cccc(Cl)c2)O1)NCc1ccccc1F`, the growth inhibition call is “inactive”. With `O=C(O)c1ccccc1-c1ccco1` the entry was “inactive”. `C[C@H](CO)N1C[C@H](C)[C@@H](CN(C)Cc2ccc(Oc3ccccc3)cc2)Oc2ccc(NC(=O)c3ccncc3)cc2C1=O`: the growth inhibition call is “inactive”. Under `C[C@@H]1CCCCO[C@@H](CN(C)C(=O)C2CCCCC2)[C@@H](C)CN([C@H](C)CO)C(=O)c2cc(NC(=O)Nc3ccc(C(F)(F)F)cc3)ccc2O1` stands “inactive”.

Turning to `CO[C@@]12[C@H](COC(N)=O)C3=C(C(=O)C(C)=C(N)C3=O)N1C[C@@H]1N[C@@H]12`, the growth inhibition call is “inactive”.

`N#C[C@H](N)c1ccc(Cl)cc1`: the growth inhibition call was “inactive”. With `CO[C@@H](CN(C)S(=O)(=O)c1cn(C)cn1)[C@H](C)CN(C(=O)Nc1ccc(C(F)(F)F)cc1)[C@@H](C)CO`, the growth inhibition call is “active”.

On to `O=C1CN(N=Cc2ccc(-c3ccc([N+](=O)[O-])cc3)o2)C(=O)[N-]1.[Na+]`, for which the growth inhibition call was “inactive”. With `C[C@H](CO)N1C[C@H](C)[C@H](CN(C)S(=O)(=O)c2cn(C)cn2)Oc2ccc(NC(=O)Cc3cn(C)c4ccccc34)cc2C1=O` the entry was “inactive”; with `NC(=O)c1cc[n+](CC2=C(C(=O)[O-])N3C(=O)C(NC(=O)Cc4cccs4)C3SC2)cc1` (stereo not drawn), “active”.

For the molecule `C[C@H](CO)N1C[C@H](C)[C@@H](CN(C)C(=O)C2CCCCC2)OCCCC[C@H](C)Oc2ccc(NC(=O)Nc3ccc(C(F)(F)F)cc3)cc2C1=O`, the growth inhibition call was “inactive”.

As for `COc1ccc(NC(=O)N(C)C[C@H]2OCCCC[C@@H](C)Oc3ccc(NS(=O)(=O)c4ccc(OC)cc4)cc3C(=O)N([C@@H](C)CO)C[C@@H]2C)cc1`, the growth inhibition call was “inactive”.
